# Out of some 69,000 compounds screened, about 8,600 (12%) showed an effect of 50% or more. For the sample, strong results were picked, then their nearest neighbours and some compounds at random.
# Tested on: Plasmodium berghei
# Assay: Screen against P. berghei liver stage (PbLuc), transformed with Luciferase, at 10uM
# Assay type: functional, HepG2
# Settings: tested at 10 uM
row,Structure (SMILES),INHIBITION [%]
1,Cc1cccc(N(C)S(=O)(=O)c2cc(C(=O)O)cs2)c1,22.3
2,O=C(NCCc1ccccn1)N1CCSC2(CCCCC2)C1,3.17
3,COC(=O)CC1c2cccnc2C(=O)N1Cc1ccccc1 (centres undefined),36.6
4,CN1CCC(N(CCc2ccccc2)C(=O)c2ccc(C#N)nc2)CC1,12.5
5,O[C@@H]1CN(Cc2cccc(F)c2)CC[C@H]1NCc1ccccn1,43.05
6,COc1cccc(Oc2nc(C)c(C(=O)O)s2)c1OC,45.5
7,CN(Cc1ccccc1)c1ccc(C(F)(F)F)cn1,38.6
8,Cc1nc(CN2CCCn3c(nc(Cn4cncn4)cc3=O)C2)cs1,51.2
9,CCc1nc(C)sc1CN1CC[C@@](O)(C2CC2)[C@H](C)C1,29.7
10,CCS(=O)(=O)N(C)C1CCN(C(=O)c2ccc(Cl)cc2)CC1,47.4
11,COC1[C@@H]2CC[C@H]1CN(c1nc(C)nc3sccc13)C2 (some centres undefined),72.6
12,Cc1nc(N2CCCN(C(=O)c3ccsc3)CC2)c2cnn(C)c2n1,14.4
13,CCCS(=O)(=O)N1CCO[C@H]2[C@@H](Oc3cccnc3)CC[C@@H]21,10.5
14,O=C(NCCc1ccccn1)c1n[nH]c2c1CCC2,-15.9
15,CN(C)S(=O)(=O)N1CCCC(c2cccc(Cc3ccc(Cl)cc3)n2)C1 (centres undefined),82.7
16,O=S(=O)(C1CC1)N1C[C@@H]2COC[C@]2(COc2ccccn2)C1,26.3
17,CCN(Cc1ccoc1)C(=O)Nc1ccccc1CN(C)C(C)=O,6.99
18,CNC(=O)CS(=O)(=O)Cc1coc(-c2cccc(F)c2)n1,-11.3
19,CCSc1cncc(NCc2ccc(N3CCNC(=O)C3)cc2)n1,82.2
20,CC(C)Nc1ncnc2c1CCN(C(=O)c1ccncc1F)CC2,53.5
21,CN1CCN(Cc2cnc3n2CCN(C(=O)c2cnccn2)C3)CC1,20.6
22,Cc1ccc2c(c1)CCC21CCN(C(=O)CO)CC1,10.1
23,O=S(=O)(NCC1CCN(c2cnccn2)CC1)c1cccs1,25.1
24,CN1C(=O)CCCC12CCCN(C(=O)c1ccc3c(c1)OCO3)C2 (centres undefined),-36.8
25,CN(Cc1ccc2c(c1)OCO2)C(=O)c1ccc(C2CCCNC2)cc1 (centres undefined),-26.5
26,c1cc(COC[C@]23COC[C@H]2CN(Cc2ccncc2)C3)ccn1,43.9

row,Structure (SMILES),INHIBITION [%]
1,COc1ncnc(N)c1CNCCc1ccccc1,75.4
2,COc1cccc(CNCc2c(C(C)C)nn(C)c2N(C)C)c1,12.22
3,CC(C)NC(=O)C1CN(C(=O)COc2ccccc2)CC12CCOCC2 (centres undefined),24.1
4,Cn1nc(C(=O)N2CCCC2)c2c1CN(CC1CCOCC1)C2,21.6
5,O=C(CCN1CCOCC1)NC(Cc1ccsc1)c1nccs1 (centres undefined),5.055
6,CC(C)n1cc(CN2CCCN(C(=O)C3CCOC3)CC2)cn1 (centres undefined),-29.1
7,CCN1CC(C(=O)NC(C)(C)C(=O)OC)CC1=O (centres undefined),-10.3
8,Cc1cc(CNCc2c(C(C)C)nn(C)c2N2CCOCC2)no1,28.8
9,Cc1ccc(N2CC[C@H]3C[C@H](C(=O)NCc4ccco4)O[C@@H]3C2)cc1,40.1
10,Cc1nc(CN2C(=O)C[C@H]3[C@H]2CCN3C2CCOCC2)cs1,20.1
11,Cc1ccc(CN(CCN(C)C)Cc2c(C)nc3sccn23)o1,27.675
12,Cc1nc(CN2CCCC(C)(CO)C2)no1 (centres undefined),68.1
13,O=C(NC1CCCC1)c1cc(Sc2ncccn2)ccn1,-48.4
14,COC(=O)c1cccc(C(=O)NCc2ccc(C)o2)n1,39.1
15,COCCOCC(=O)Nc1ccc(C)cc1Cl,-71.6
16,O=C(c1ccoc1)N1C[C@@H]2OCCN(c3ncccn3)[C@@H]2C1,-4.32
17,CCS(=O)(=O)Nc1ccc2oc(C)c(C(C)=O)c2c1,28.5
18,Cc1ccc(NC2CCN(C(=O)CCc3ccccc3)CC2)nn1,-26.6
19,CCOc1cc(NC(=O)N(C)Cc2ncnn2C)ccc1C,50.1
20,CN1CCOCC12CCN(c1ccc(C#N)cc1)CC2,-15.3
21,COC(=O)c1ccc(S(=O)(=O)NCc2cccnc2N(C)C)cc1,52.7
22,COc1ncccc1CN1C[C@@H]2COC[C@]2(COc2cccnc2)C1,-2.17
23,Cc1cc(N2CCN3CCCCC3C2)n2nc(C)c(C)c2n1 (centres undefined),16.8
24,O=C(NC1CCC(O)CC1)c1ccc2nc(-c3ccccc3)cn2c1 (centres undefined),-25.1
25,Cc1noc(C)c1S(=O)(=O)NC(=O)COc1cccc(C(C)C)c1,13.3
26,O=C(Nc1ccnc(OC2CCOC2)c1)c1ccccc1Cl (centres undefined),65.3

row,Structure (SMILES),INHIBITION [%]
1,Cc1nccn1CC1CCCN(Cc2ccc(-c3cccnc3)cc2)C1 (centres undefined),66.7
2,O=C(CCc1cccnc1)N1CCCCC1c1ccn2ccnc2n1 (centres undefined),45.6
3,O=C(c1cccnc1N1CCOC(c2ccc(F)cc2)C1)N1CCCC1 (centres undefined),45.1
4,CN(C)c1nccc(N(C)Cc2nc3ccccc3n2C)n1,55.5
5,CSCc1noc(CNC(=O)C2CCN(C(=O)C3CCC3)CC2)n1,16.7
6,CN(C)C(=O)N1CCC(C(=O)NCCNc2ncccc2C#N)CC1,68.8
7,Cc1cc(O)n(-c2ccccc2Cl)c(=O)c1C#N,50.4
8,COc1ccc(C(O)CNC(=O)NCc2nc(C)cs2)cc1 (centres undefined),9.14
9,CCn1cc(NC(=O)C2CCN(CC(=O)NCC(C)C)CC2)cn1,37.4
10,CN(Cc1ccc([S+](C)[O-])cc1)c1ccccn1 (centres undefined),40.5
11,Fc1cnc(N2CCC3(CC2)CC(OCc2cccnc2)CO3)nc1 (centres undefined),30.5
12,CCOc1ccccc1-c1cc(N)[nH]n1,16.2
13,Cc1nn(C)c2nc(NC(C)c3n[nH]c(=O)[nH]3)sc12 (centres undefined),28.5
14,Fc1ccccc1C1NCCc2cc3c(cc21)OCCO3 (centres undefined),2.6
15,Cn1cc(CN2CCCC23CCN(c2nc4ccccc4s2)CC3)cn1,47
16,Cc1cc(C(=O)N[C@H]2Cc3ccccc3[C@@H]2N)c(=O)[nH]c1C,21.5
17,CC(C)c1nnc(CN2CCN(CC(O)c3ccccc3)CC2)o1 (centres undefined),36.1
18,Cc1nn(C)c2nc(NC(C)c3nnn[nH]3)sc12 (centres undefined),1.24
19,COc1ccc(Cc2noc(C3=NN(C)C(=O)CC3)n2)cc1OC,53.8
20,CN(Cc1ccco1)C(=O)CN1C(=O)c2cc(Cl)c(Cl)cc2C1=O,39.2
21,Cc1nc(CN2C(=O)CC3(CCN(C(N)=O)CC3)c3ccccc32)cs1,36.4
22,CN1CCC(NC(=O)Nc2cnn(-c3ccccc3Cl)c2)CC1,-10.1
23,CC(C)NCC1(COc2ccccc2)C[C@@H](O)[C@@H](O)C1 (some centres undefined),38.3
24,O=C(NCCNCC1CNc2ccnn2C1)c1ccc(F)cc1 (centres undefined),32.4
25,CC(=O)Nc1ccc(CNC(C)c2c(C)nn(C)c2C)cc1 (centres undefined),-42.1
26,CCc1ccc(CN2C[C@@H]3OCCN(c4ccnc(N(C)C)n4)[C@@H]3C2)o1,85.1

row,Structure (SMILES),INHIBITION [%]
1,Cc1cc(C(=O)N2CCC3(CC2)C(=O)N(C)CCN3CC(C)C)c(C)o1,49.4
2,C[C@@H]1CN(C(=O)C2CCS(=O)(=O)CC2)C[C@]1(C)O,-7.81
3,Cc1cc(N(C)Cc2ncc(-c3ccccc3C(=O)O)s2)ncn1,5.6045
4,O=C1N[C@H]2OCCC[C@H]2[C@H](c2ccccc2)N1,52.2
5,CC(C)N1CCO[C@H]2CN(C(=O)c3ccoc3)C[C@H]21,38.7
6,Cc1[nH]c(=O)[nH]c(=O)c1CN1CCCC(CCc2ccc(F)cc2F)C1 (centres undefined),-13.5
7,CS(=O)(=O)NCCNC(=O)Cc1ccc(Br)s1,-62.1
8,Cc1ccc(N2CCC3(CCN(Cc4ccccn4)CC3)CC2)nn1,-42.6
9,CCc1ccc(S(=O)(=O)N2CCN(CCn3ccnc3)CC2)cc1,51.2
10,Oc1nc(N2CCOCC2)nc2c1CCN(Cc1cccnc1)CC2,23.3
11,O=C(c1ccc[nH]1)N1CCOCC12CCCC2,40.9
12,COc1c(C(=O)NCC(C)C)nnn1Cc1ccccc1,53.2
13,COc1c(C2CCCN2Cc2cccc(C(N)=O)c2)c(C)nn1C (centres undefined),-11.4
14,CCNC(=O)C1CCN(c2cc(-c3ccccc3F)nc3ccnn23)C1 (centres undefined),53.3
15,Cc1ccc(=O)n(CC2(O)CCN(Cc3cc(C)c(O)c(C)c3)CC2)n1,42.1
16,COCC(=O)N1CCCC1c1nc(O)cc(C(C)C)n1 (centres undefined),0.301
17,CC(C)c1nnc2n1CCN(C(=O)c1cc3cc(F)ccc3[nH]1)C2,45.7
18,Cc1nn(C)c(C)c1OCC(=O)NCC(O)c1ccccc1F (centres undefined),57.5
19,CN1CCC(c2cccc(Cc3ccc(F)cc3)n2)CC1,35.8
20,CCSCCNc1cc(C)nc2c(C)c(C)nn12,39.9
21,Oc1ccc(CCC2CCCCN2Cc2noc(C3CC3)n2)cc1 (centres undefined),26.5
22,O=C(NCC1(O)CCc2ccccc2C1)c1cccs1 (centres undefined),36.3
23,COc1ccccc1C(C)Nc1ncc(C(N)=O)cc1Cl (centres undefined),-7.25
24,COc1ncccc1C(=O)NCCn1nc(C)ccc1=O,3.68
25,O=C(c1ccc(-c2ccc(O)nc2)s1)N1CCCCC1,-69.6
26,CC(C)COCCNC(=O)NC1CCCN(c2cnn(C)c2)C1 (centres undefined),-49.3

# — ChEMBL document CHEMBL4513216, “Probing the Open Global Health Chemical Diversity Library for Multistage-Active Starting Points for Next-Generation Antimalarials” (ACS Infect Dis, 2020)
